Cardio protect: modulators protecting cardiomyocytes from myocardial damage; H9c2 cardiomyocytes, H2O2 injury protection, ATPLite, 2 h; 360,000 compounds, 0.63% hits; AID 588492; protection from H2O2 cell death, % at 20 µM;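 active = compounds giving at least 50% protection of heart cells from peroxide-induced death in the single-dose screen, raw or plate-pattern-corrected value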;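 note: 0% = DMSO wells with peroxide and 100% = DMSO wells without peroxide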
SUMO Mot1 rescue: blocks SUMOylation pathway, rescuing yeast Mot1-301 growth | S. cerevisiae Mot1-301 growth rescue, ATP luminescence, 38.5C; percent above DMSO median, 100 means doubled | growth rescue, % at 18.8 µM | 320,000 compounds, 1% hits | AID 2716;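 active = every valid replicate shows activation above 250% relative to neutral control wells; inactive = the rest, any valid replicate at or below 250%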;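 note: OY570 slx delta 5 strain wells were the positive control but not used for scaling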
AI-2 QS modul: modulators of Vibrio harveyi AI-2 quorum sensing system. Vibrio harveyi JMH597 AI-2 luminescence/OD600 ratio, 9 h; active compounds read low; strain lacks LuxN and CqsS sensors; 0 = neutral-control median. activity change, % at 7.5 µM. 300,000 compounds, 0.4% hits. AID 2094; in the data active = activity change below about -75%, passing the limit was not always enough;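 note: luminescence divided by OD600 gain over 9 h not by final OD600 alone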
GRIN3A LBD mod: modulators (binders) of human NR3A ligand-binding domain | NR3A LBD differential scanning fluorimetry, Tm shift; 0% = protein alone, 100% = glycine-bound protein | Tm shift relative to glycine control, % at 25 µM | 340,000 compounds, 2.5% hits;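 active = melting temperature shift of at least 10% of the positive control shift, at one fixed dose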
AHR act: activators of human aryl hydrocarbon receptor; P35869; AHR-responsive luciferase reporter cells, luminescence; activation, % at 5 µM; 320,000 compounds, 2.5% hits; in the data active = activation above about 47%;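 note: 0% = vehicle wells and 100% = reference agonist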
NTR1 agonist: NTR1 (human) agonism; NTR1-U2OS beta-arrestin-GFP spot imaging, agonist mode; activation, % at 20 µM; 330,000 compounds, 0.17% hits; AID 493036;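 active = activation at or above 40% of the spot to cytoplasm intensity ratio, with at least 20 cells analyzed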;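 note: 0% = DMSO without peptide and 100% = 100 nM NTR1 peptide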
Target sequence (P30989 whole entry, looked up): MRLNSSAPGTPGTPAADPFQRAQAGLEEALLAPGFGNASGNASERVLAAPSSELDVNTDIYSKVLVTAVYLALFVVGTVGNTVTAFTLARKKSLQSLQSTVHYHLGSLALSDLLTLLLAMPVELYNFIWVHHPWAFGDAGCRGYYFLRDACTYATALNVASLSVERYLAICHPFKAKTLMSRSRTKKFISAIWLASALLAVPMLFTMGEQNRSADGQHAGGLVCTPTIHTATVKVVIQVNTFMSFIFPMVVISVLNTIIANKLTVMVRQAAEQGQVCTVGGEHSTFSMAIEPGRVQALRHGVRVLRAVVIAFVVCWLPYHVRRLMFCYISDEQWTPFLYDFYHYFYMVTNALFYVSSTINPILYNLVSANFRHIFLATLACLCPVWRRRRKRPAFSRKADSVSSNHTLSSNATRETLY
AHR act cf: human AHR activation, confirmation; shares compounds with AHR act; human cells, AHR-responsive luciferase reporter, luminescence; activation, % at 9 µM; 2,300 compounds, 87% hits; AID 2845; in the data active = activation above about 49%;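 note: HepG2 hepatoma cells carrying a DRE-driven firefly luciferase reporter; 0% = vehicle wells and 100% = reference agonist wells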
PXR counter: counter-screen for AHR activators: human PXR activators | activation, % at 11.6 µM | shares compounds with AHR act | 2,300 compounds, 88% hits | cell-based PXR reporter, luciferase luminescence | AID 434939; in the data active = activation above about 11%;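 note: human hepatoma DPX-2 cells expressing full-length human PXR; 0% = DMSO and 100% = reference agonist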
An asterisk follows results filed as active; i = inactive; . = no result shown. Sampled rows, rich in hits. Any-hit rate of the full collection: about 6.2%.

SMILES	Cardio protect	SUMO Mot1 rescue	AI-2 QS modul	GRIN3A LBD mod	AHR act	NTR1 agonist	AHR act cf	PXR counter
CCN(CC)S(=O)(=O)c1cc(C(=O)N=c2sccn2C)ccc1OC	8	252	-8	3	100*	2	87*	125*
Clc1cccc(/C=N\Nc2nccs2)c1	-5	-9	6	-15	117*	1	122*	37*
CC(=O)N/C(=C\c1ccccc1)C(=O)OC(C)C(=O)Nc1ccccc1F (stereo not given)	2	-2	.	-2	2	1	.	.
O=C(O)c1ccc(/C=N/Nc2nc3ccccc3[nH]2)cc1	0	-7	11	-1	15	-1	.	.
C=CCc1cccc(/C=N/NC(=O)CNc2ccccc2)c1O	34	-20	7	6	90*	2	69*	47*
COc1ccc(-c2cc(C(=O)N3CCN(S(=O)(=O)c4ccc(C)cc4)CC3)[nH]n2)cc1	-14	-6	11	1	111*	1	2	13*
Cn1nnnc1SCC(=O)Nc1ccc2c(c1)OCO2	3	-1	18	0	103*	-1	115*	17*
CN1CCN(C(CNC(=O)c2ccc(Br)o2)c2ccc(F)cc2)CC1 (stereo not given)	5	45	-10	2	-1	0	.	.
CC(C)(C)c1cnnn1-c1ccc(/C=N/Nc2ccc([N+](=O)[O-])cc2)cc1	-18	i	30	0	83*	2	55*	35*
O=C1CSC(c2ccc(F)cc2)N1c1nc2ccccc2s1 (stereo not given)	-12	6	3	-5	149*	3	98*	63*
O=C(c1cnn(C(=O)CN2CCCC2=O)c1)c1ccccc1O	0	-14	.	1	9	1	.	.
CC1(c2ccccc2Br)NC(=O)N(CC(=O)NC2CCCCC2)C1=O (stereo not given)	-3	-15	.	3	0	-2	.	.
Cc1cc(Br)ccc1NC(=O)CNC(=O)CNc1cccc([N+](=O)[O-])c1	-1	-13	.	-6	3	0	.	.
NC(=O)/C(=C\c1cccnc1)NC(=O)c1ccccc1	2	19	-1	-1	0	2	.	.
CCOC(=O)C1Nc2ccccc2C2C(O)C(O)CC12 (stereo not given)	-2	12	10	-6	-1	1	.	.
Cc1ccc(-c2cc(C(F)(F)F)c(C#N)c(SCC(=O)O)n2)cc1	1	-9	14	1	22	-1	.	.
CC(C)c1ccc(NC2CCCN(C(=O)c3cccnc3)C2)cc1 (stereo not given)	4	-2	24	-1	47	0	.	.
O=C(Nc1ccc(Cl)cc1)Nc1ccon1	-5	-17	24	14*	97*	1	76*	14*
Cc1ccc(NC(=O)CN(C)C(=O)C(C)N2CCN(Cc3ccccc3C)CC2)cc1 (stereo not given)	-5	4	.	-1	0	-2	.	.
CCc1nnc(NC(=O)CN2CCCC(C)C2)s1 (stereo not given)	9	9	12	1	1	0	.	.
COc1ccc([C@H]2N[C@]3(CCCN(Cc4ccc(Cl)cc4)C3=O)[C@H]3C(=O)N(Cc4ccccc4)C(=O)[C@@H]23)cc1	-4	.	.	.	.	.	.	.
O=C(CSc1nc(-c2ccccc2)nc2c1Cc1ccccc1O2)Nc1ccccc1	.	57	13	.	3	-1	.	.
Cc1cccc(N/C(N)=N/c2nc(C)cc(C)n2)c1	-2	9	5	4	81*	-1	50*	12*
Cc1ccc(N=Nc2c(O)n(CN3CCOCC3)c3ccccc23)cc1	-4	50	20	0	41	2	.	.
Cn1ncc2c(Nc3ccc(Br)cc3)nc(Nc3ccc(Br)cc3)nc21	-4	26	16	.	112*	31	104*	13*
SMILES	Cardio protect	SUMO Mot1 rescue	AI-2 QS modul	GRIN3A LBD mod	AHR act	NTR1 agonist	AHR act cf	PXR counter
N#CC(C#N)=C1C=CC=CN1/C(=C\c1ccco1)C(=O)c1ccc(Br)cc1	-17	291*	.	-1	189*	.	180*	61*
O=C(CN1CCCc2ccccc21)N/N=C/c1ccccc1	-3	-13	10	-1	87*	-1	25	40*
Cc1c(N(C)C)nc2ccccc2c1N	16	11	14	1	22	-1	.	.
CN(C)S(=O)(=O)c1ccc(NC(=O)Cn2nc(-c3ccc4c(c3)OCCO4)ccc2=O)cc1	-5	.	.	1	.	.	.	.
Cc1cccc2cc(/C=N/NC(=O)c3ccncc3)c(Cl)nc12	13	-15	7	1	6	1	.	.
COc1ccc(-c2sc3cc4c(cc3c2C#Cc2cncn2C)OCO4)cc1	0	13	.	-1	82*	4	103*	15*
CCc1cc2cc(OC)ccc2nc1SCC(=O)NNC(=O)c1ccco1	10	147	20	-1	82*	3	16	14*
N/C(=N\c1nc2ccccc2o1)NC(=O)c1ccccc1Br	-11	-5	6	3	95*	0	43	28*
O=C(O)c1ccccc1Nc1ccc([N+](=O)[O-])cc1C(=O)O	2	-7	14	2	2	1	.	.
CN(CC(=O)Nc1ccc(Cl)cc1)C(=O)CN1C(=O)C2CCCCC2C1=O (stereo not given)	4	.	.	.	.	.	.	.
COc1ccc(S(=O)(=O)N2CCCCC2)cc1NC(=O)C1COc2ccccc2O1 (stereo not given)	2	-3	25	1	0	4	.	.
NC(=O)c1c(NC(=O)c2cc3ccccc3o2)sc2c1CCC2	-17	-6	13	1	86*	0	48*	7
O=C1CCC[C@@H]2Cc3nc4cc5c(cc4cc3[C@@H]3CCN1[C@H]23)OCO5	-6	.	.	-7	.	.	.	.
Cc1ccc(NCc2nc3ccccc3n2C)cc1	-14	2	28	0	80*	0	66*	12*
Cc1[nH]c2ccccc2c1C(=O)/C=C\c1ccccc1Cl	-11	-4	14	11*	157*	11	112*	78*
COc1ccc(C)cc1-n1nnnc1SC/C(O)=C(\C#N)c1nc2ccccc2[nH]1	-7	-10	51	4	30	2	.	.
C1CN(CCN2CCOCC2)CCN1	5	4	9	0	2	0	.	.
Cc1cc(C)c2[nH]c(O)c(N=NC3=NC(=O)CS3)c2c1	8	18	12	1	95*	3	118*	16*
Cc1ccc(C(=O)N/N=C/c2ccc3c(c2)OCO3)o1	-24	-7	31	4	142*	-1	98*	21*
CCN1CC(CN(C)Cc2nc(-c3ccc(C(F)(F)F)cc3)oc2C)CC1=O (stereo not given)	-4	9	19	0	116*	15	99*	64*
Nc1cc(C(=O)OCC(=O)N2CCC(Cc3ccccc3)CC2)ccc1Cl	-11	10	.	1	0	5	.	.
